Source: PubChem BioAssay (NCATS)
Records with an inconclusive call do not appear. A call without a number means that no potency is given here. Calls of active or inactive are those of the source. The call rests on the fitted dose curve; in most records, active means well fitted curve in the direction sought with a large enough effect; inconclusive means small, poorly fitted or top-dose-only effect, or another doubt; inactive means no such curve, though single readings can be large; an effect the other way counts as inactive or inconclusive.

How the values were obtained:
[1] = qHTS of pediatric cancer cell lines to identify multiple opportunities for drug repurposing: Primary screen for SJ-GBM2 cells (AID 1347091)
How it was run: (§1)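 Cell viability, CellTiter-Glo luminescence; 500-1,000 cells/well, 8- or 11-point titration, 48 h compound exposure at 37 degrees C, 5% CO2. Controls: DMSO neutral, bortezomib 2.3 µM final as positive.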

[2] = qHTS of pediatric cancer cell lines to identify multiple opportunities for drug repurposing: Primary screen for A673 cells (AID 1347092); further: nearly all actives have a fitted effect of over 45% in size; further: potency means the concentration at half of the fitted maximal effect
How it was run: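 Titration-based qHTS on A673 cells: MIPE compounds spanned 11 points (0.78 nM to 46 µM final), NPC compounds 8 points (0.59 nM to 46 µM final). Viability after 48 h was measured by ATP luminescence.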

[3] = qHTS of pediatric cancer cell lines to identify multiple opportunities for drug repurposing: Primary screen for SK-N-SH cells (AID 1347098); further: nearly all actives have a fitted effect of over 65% in size; further: potency means the concentration at half of the fitted maximal effect
How it was run: (§2)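 Cells (500-1,000/well) rested 5 h, then received compounds for 48 h; metabolically active cells were measured by CellTiter-Glo luminescence. Final concentrations spanned up to 46 µM (MIPE, 11-point) or 0.59 nM-46 µM (NPC, 8-point) in primary screens, 11-point in follow-ups.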

[4] = qHTS of pediatric cancer cell lines to identify multiple opportunities for drug repurposing: Primary screen for DAOY cells (AID 1347090); further: series mostly up to about 46 µM; nearly all actives have a fitted effect of over 55% in size
How it was run: as §1

[5] = qHTS of pediatric cancer cell lines to identify multiple opportunities for drug repurposing: Primary screen for BT-37 cells (AID 1347094); further: series mostly up to about 57 µM
How it was run: (§3)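 Phenotypic viability qHTS, 48 h compound exposure, CellTiter-Glo luminescence read-out; multi-concentration dosing so that potency and efficacy derive directly from the primary screen's curves.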

[6] = qHTS of pediatric cancer cell lines to identify multiple opportunities for drug repurposing: Primary screen for U-2 OS cells (AID 1347096); further: nearly all actives have a fitted effect of over 50% in size
How it was run: as §2

[7] = qHTS of pediatric cancer cell lines to identify multiple opportunities for drug repurposing: Primary screen for Saos-2 cells (AID 1347097); further: nearly all actives have a fitted effect of over 40% in size; further: potency means the concentration at half of the fitted maximal effect
How it was run: as §3

[8] = qHTS of pediatric cancer cell lines to identify multiple opportunities for drug repurposing: Primary screen for NB1643 cells (AID 1347099); further: nearly all actives have a fitted effect of over 50% in size; further: potency means the concentration at half of the fitted maximal effect
How it was run: as §3

[9] = qHTS of pediatric cancer cell lines to identify multiple opportunities for drug repurposing: Primary screen for SK-N-MC cells (AID 1347093); further: series mostly up to about 46 µM
How it was run: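 Metabolically active cells were quantified by ATP-dependent luminescence (CellTiter-Glo, 15 min at room temperature) following 48 h treatment. Cells had been plated at 500-1,000 per well and settled for 5 h beforehand.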

[10] = qHTS of pediatric cancer cell lines to identify multiple opportunities for drug repurposing: Primary screen for NB-EBc1 cells (AID 1347095)
How it was run: as §3

SMILES: Cc1ccc(N)cc1O
- outcome [1]: inactive
- Potency [2]: 30.6 µM (active)
- Potency [3]: 31.4 µM (active)

SMILES: O=C(O)c1c(O)c(-c2ccccc2)nc2ccccc12
- outcome [4]: inactive
- outcome [1]: inactive
- Potency [2]: inactive
- outcome [5]: inactive
- outcome [6]: inactive
- Potency [7]: inactive
- Potency [3]: inactive
- Potency [8]: inactive

SMILES: CCC(C(=O)O)c1ccc(N2Cc3ccccc3C2=O)cc1 (centres undefined)
- outcome [4]: inactive
- outcome [1]: inactive
- Potency [2]: inactive
- outcome [9]: inactive
- outcome [5]: inactive
- outcome [10]: inactive
- outcome [6]: inactive
- Potency [7]: inactive
- Potency [3]: inactive
- Potency [8]: inactive

SMILES: O=C(O)c1ccccc1NCCc1ccccc1
- outcome [4]: inactive
- outcome [1]: inactive
- Potency [2]: inactive
- outcome [5]: inactive
- outcome [10]: inactive
- outcome [6]: inactive
- Potency [7]: inactive
- Potency [3]: inactive
- Potency [8]: inactive

SMILES: Nc1ccccc1N
- outcome [1]: inactive
- Potency [2]: 15.4 µM (active)
- Potency [7]: 30.6 µM (active)
- Potency [8]: 30.6 µM (active)

SMILES: CCOCCOC(=O)/C=C/c1ccc(OC)cc1
- outcome [4]: inactive
- outcome [1]: inactive
- Potency [2]: inactive
- outcome [9]: inactive
- outcome [5]: inactive
- outcome [10]: inactive
- outcome [6]: inactive
- Potency [7]: inactive
- Potency [3]: inactive
- Potency [8]: inactive
